# Laboratory results reported in PubChem BioAssay (Tox21).
# Values without a mark were called inactive. Unless noted, the call rests on the fitted dose curve; in most records, active means well fitted cell-killing curve with a large enough effect in the repeat runs; inconclusive means weak or mixed curves; inactive means flat fitted curve, though single readings scatter. Records with an inconclusive call do not appear.
# System: not listed separately
# Experiment: qHTS assay to identify small molecule antagonists of the estrogen receptor beta (ER-beta) signaling pathway - cell viability counter screen (AID 1259382);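 further: HEK293T cells carrying ER-beta-UAS-bla reporter stimulated with estradiol; nearly all actives have a fitted effect of over 55% in size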
# Conditions: ER-beta-UAS-bla HEK293T viability, CellTiter-Glo luminescence, 16 h; series mostly up to 92.4 µM; activity change, negative = cytotoxicity: at the top concentration
# Outline: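 Readout: luminescence, CellTiter-Glo, same wells as bla assay. System: ER-beta-UAS-bla GripTite HEK293T, 2% charcoal-stripped FBS. Exposure: compounds plus 1nM 17-beta-estradiol, 16 hr, 37C.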
# On the % scale 0 is the no-effect control and ±100 the full control effect.
row,Compound,"activity change, negative = cytotoxicity"
1,OC[C@@H](O)[C@H](O)[C@@H](O)[C@@H](O)CO,11.4%
2,CCCCCCCC/C=C\CCCCCCCC(=O)OC[C@@H](O)[C@H]1OC[C@H](O)[C@H]1O,0.905%
3,O=C(O)CCNC(=O)c1ccccc1,-2.36% [at 42.5 µM]
4,Nc1nc(=O)n([C@@H]2O[C@H](CO)[C@@H](O)[C@@H]2F)cc1I,5.47% [at 42.5 µM]
5,CC(C)CCC(=O)CCC(C)C,7.53%
6,CCOC(=O)C(=O)c1csc(NC=O)n1,5% [at 42.5 µM]
7,CC(C)C(=O)c1ccccc1,-0.0303%
8,FC(F)(F)/C(=N\OCC1OCCO1)c1ccc(Cl)cc1,-0.974%
9,OCCCCCCCl,-0.678%
10,CCCCCC(=O)OCC,11.5%
11,CN=C(NC#N)NCCSCc1csc(N=C(N)N)n1,10.7% [at 42.5 µM]
12,CCCCCCCCOC(C)=O,1.97%
13,C=CCOC(=O)c1ccc(C(=O)OCC=C)c(C(=O)OCC=C)c1,-5.05%
14,CC(C)COC(=O)/C=C/c1ccccc1,0.165%
15,CCN(CCO)c1cccc(C)c1,1.11%
16,C[N+](C)(C)CC(O)CCl (configuration not stated),3.41%
17,CCCCCCCCCCCCC,6.79%
18,Nc1ccc(S(=O)(=O)Nc2ccccn2)cc1,6.08% [at 42.5 µM]
19,CCC1COC(=O)O1 (configuration not stated),12.7%

row,Compound,"activity change, negative = cytotoxicity"
1,CCCCCCCCCCC,-12.4%
2,CC1CCC(C(C)(C)S)C(=O)C1 (configuration not stated),-7.03%
3,CC1=CC[C@H](CC=O)C1(C)C,3.32%
4,CCCCOC(=O)[C@@H](C)Oc1ccc(Oc2ccc(C(F)(F)F)cn2)cc1,0.433%
5,CCC(O)C(C)(C)C (configuration not stated),7.98%
6,O=C(Oc1ccccc1C(=O)O)c1ccccc1O,8.73% [at 42.5 µM]
7,CCOC(=O)CC#N,10.7%
8,C=CCOCC(CO)(COCC=C)COCC=C,10.2% [at 42.5 µM]
9,NC(=O)NC(=O)Cc1ccccc1,8.2% [at 42.5 µM]
10,O=C1CC[C@H](C(=O)N2CCCCC2)N1,0.773% [at 42.5 µM]
11,COc1ccc(NS(=O)(=O)c2ccc(N)cc2)nn1,2.07% [at 42.5 µM]
12,COC(OC)C(C)c1ccccc1 (configuration not stated),-0.542%
13,CC(=O)c1ccc2c(c1)CCCC2,3.16%
14,O=CN1CCOCC1,7.93%
15,CN[C@@H]1[C@H](O)[C@H](NC)[C@H]2O[C@@]3(O)C(=O)C[C@@H](C)O[C@H]3O[C@@H]2[C@H]1O,6.45% [at 42.5 µM]
16,COC(/C=C(\C)CCC=C(C)C)OC,21.4%
17,C[C@H](CCC(=O)O)[C@H]1CC[C@H]2[C@@H]3[C@H](O)C[C@@H]4C[C@H](O)CC[C@]4(C)[C@H]3C[C@H](O)[C@]12C,2.37% [at 42.5 µM]
18,CCc1nccnc1C,1.36%
19,CCN(Cc1cccc(S(=O)(=O)O)c1)c1ccccc1,-5.87%

# Molecular target: Estrogen receptor (Homo sapiens) (UniProt P03372)
# Sequence (P03372 whole entry, looked up): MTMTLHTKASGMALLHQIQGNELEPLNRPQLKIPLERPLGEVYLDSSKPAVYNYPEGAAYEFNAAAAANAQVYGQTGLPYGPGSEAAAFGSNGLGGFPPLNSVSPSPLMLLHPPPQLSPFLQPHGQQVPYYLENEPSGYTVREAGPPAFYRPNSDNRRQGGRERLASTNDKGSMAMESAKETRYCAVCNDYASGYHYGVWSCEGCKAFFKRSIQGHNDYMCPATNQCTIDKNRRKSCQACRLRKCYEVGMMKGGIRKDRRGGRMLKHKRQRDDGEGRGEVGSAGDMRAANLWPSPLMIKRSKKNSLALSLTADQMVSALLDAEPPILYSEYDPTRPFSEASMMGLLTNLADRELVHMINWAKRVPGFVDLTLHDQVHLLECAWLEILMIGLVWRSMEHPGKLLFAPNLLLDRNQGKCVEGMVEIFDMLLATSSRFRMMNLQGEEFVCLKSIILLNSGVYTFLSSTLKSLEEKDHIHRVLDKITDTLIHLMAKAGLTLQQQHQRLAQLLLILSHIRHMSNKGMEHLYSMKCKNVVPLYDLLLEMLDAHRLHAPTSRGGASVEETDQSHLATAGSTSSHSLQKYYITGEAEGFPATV
# Experiment: qHTS assay to identify small molecule agonists of the estrogen receptor alpha (ER-alpha) signaling pathway in the presence of an antagonist (AID 1259383; calls by dose curve; further: top concentration of the series differs between compounds; nearly all actives have a fitted effect of over 15% in size)
# Conditions: VM7Luc4E2 cells, ERE-luciferase, +ICI-182,780, 22 h; series mostly up to 92.4 µM; activation: at the top concentration
# Outline: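 Quantitative HTS confirmation: compounds titrated at 15 concentrations onto estrogen-deprived VM7Luc4E2 cells carrying a four-ERE luciferase construct, with ICI-182,780 present at 10.0nM final. Signal is luminescence after 22hr exposure.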
row,Compound,activation
1,OC[C@@H](O)[C@H](O)[C@@H](O)[C@@H](O)CO,-0.184%
2,CCCCCCCC/C=C\CCCCCCCC(=O)OC[C@@H](O)[C@H]1OC[C@H](O)[C@H]1O,-0.0288%
3,O=C(O)CCNC(=O)c1ccccc1,0.23% [at 42.5 µM]
4,Nc1nc(=O)n([C@@H]2O[C@H](CO)[C@@H](O)[C@@H]2F)cc1I,-0.972% [at 42.5 µM]
5,CC(C)CCC(=O)CCC(C)C,-1.07%
6,CCOC(=O)C(=O)c1csc(NC=O)n1,0.72% [at 42.5 µM]
7,CC(C)C(=O)c1ccccc1,-0.989%
8,FC(F)(F)/C(=N\OCC1OCCO1)c1ccc(Cl)cc1,0.613%
9,OCCCCCCCl,-1.29%
10,CCCCCC(=O)OCC,0.069%
11,CN=C(NC#N)NCCSCc1csc(N=C(N)N)n1,0.446% [at 42.5 µM]
12,CCCCCCCCOC(C)=O,0.0979%
13,C=CCOC(=O)c1ccc(C(=O)OCC=C)c(C(=O)OCC=C)c1,0.113%
14,CC(C)COC(=O)/C=C/c1ccccc1,6.55%
15,CCN(CCO)c1cccc(C)c1,0.316%
16,C[N+](C)(C)CC(O)CCl (configuration not stated),-2.35%
17,CCCCCCCCCCCCC,-0.322%
18,Nc1ccc(S(=O)(=O)Nc2ccccn2)cc1,0.243% [at 42.5 µM]
19,CCC1COC(=O)O1 (configuration not stated),-0.319%
